{"source": "PubChem BioAssay (EPA / NIEHS)", "key": {"[1]": {"test": "IUF_NPC1_cytotoxicity_72hr: Cytotoxicity Assessment at 72 hours in the Leibniz Research Institute for Environmental Medicine (IUF) Neural Progenitor Cell Proliferation Assay (NPC1) (AID 2284332);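 note: rising LDH signal means more cytotoxicity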", "outline": "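Cytotoxicity by LDH membrane-integrity assay on medium supernatants, fluorescence via resazurin reduction, after 3-day single exposure of primary hNPC spheres at 37C, pH 7.2-7.6 with growth factors. Fitted upward against baseline.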"}, "[2]": {"test": "CCTE_Mundy_HCI_iCellGluta_NOG_NeuronCount: CCTE's Neurite Outgrowth Assay in iCellGluta cells for Neuron Count, Mundy Lab (AID 2284340);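 note: cells fixed about 48 h after compound addition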", "outline": "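Neuron count read by automated high-content imaging of Hoechst 33342 and betaIII-tubulin/Alexa Fluor-488 labelling in human iPSC glutamatergic neurons. Activity fitted relative to DMSO.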"}, "[3]": {"test": "CCTE_Mundy_HCI_iCellGluta_NOG_NeuriteCount: CCTE's Neurite Outgrowth Assay in iCellGluta cells for Neurite Count, Mundy Lab (AID 2284342);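 note: chemical exposure about 48 hours starting 2 hours after plating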"}, "[4]": {"test": "CCTE_Deisenroth_5AR_NBTE_acceptor: CCTE's 5alpha-reductase NanoBRET Target Engagement Assay - Autofluorescence Screen, Deisenroth Lab (AID 2284321; active = hit-call score of the fitted dose curve at least 0.9, where 1 is the maximum; inactive = score below 0.9;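 note: compound fluorescence in the acceptor channel under 460 nm excitation flags autofluorescence artifacts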)", "settings": "actives raise or lower the signal", "outline": "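Acceptor fluorescence intensity was read as an artifact-detection endpoint. Test chemicals at an assumed nominal 100 uM were excited at 460 nm across three independent runs. Activity was fitted bidirectionally against DMSO.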"}, "[5]": {"system": "SRD5A2 (gene 6716)", "test": "CCTE_Deisenroth_5AR_NBTE_ratio: CCTE's 5alpha-reductase NanoBRET Target Engagement Assay - Ratio, Deisenroth Lab (AID 2284322; active = hit-call score of the fitted dose curve at least 0.9, where 1 is the maximum; inactive = score below 0.9)", "settings": "actives raise or lower the signal", "outline": "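HEK293T cells transiently expressing an SRD5A2-NanoLuc fusion (20 h post-transfection) were exposed to test chemical (10 nM - 29.9 uM, 8 points) for 3 h, then testosterone tracer for a further 2 h. Acceptor/donor BRET ratio was fitted bidirectionally against DMSO baseline.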"}, "[6]": {"system": "SERPINA7 (gene 6906)", "test": "CCTE_GLTED_hTBG: CCTE's human Thyroxine-binding Globulin (TBG) Inhibition Assay, Great Lakes Toxicology and Ecology Division (GLTED) Lab (AID 2284343)", "outline": "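Cell-free displacement of the fluorescent probe ANSA from human thyroxine-binding globulin after 2 h exposure. Read-out at ex 380/em 475 nm; DMSO baseline.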"}, "[7]": {"test": "VALA_MIGHUV1_ScratchOnly_WoundArea: VALA Sciences human Umbilical Vein Endothelial Cell Migration (MIGHUV) Assay, Area of Scratch Wound Inhibited Recovery (AID 2284336)", "outline": "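Wound area remaining after 24 h recovery imaged by Hoechst nuclear fluorescence in scratched HUVEC cultures, chemicals added within 30 min of scratching across a 6-point series. Gain of signal fitted against 0.1% DMSO; cytochalasin D positive control.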"}, "[8]": {"test": "VALA_TUBHUV_Agonist_TubuleLength: VALA Sciences human Umbilical Vein Endothelial Tubule Formation (TUBHUV) Agonism Assay (AID 2284337)", "outline": "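Tubule length quantified by CD31 immunofluorescence imaging after fixation. HUVEC-HDF co-cultures (1:3) pre-grown 3 days with 10 ng/ml VEGF, then dosed 3 days in VEGF medium; 0.1 % DMSO vehicle baseline.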"}, "[9]": {"test": "VALA_TUBIPS_Agonist_CellCount: Viability Assessment in the VALA Sciences human iPS-derived Endothelial Tubule Formation (TUBIPS) Agonism Assay (AID 2284338)"}, "[10]": {"system": "Brachyury (BRA) Protein Expression, Deisenroth Lab, TBXT (gene 6862)", "test": "CCTE_Deisenroth_DEVTOX-GLR_legacy_Bra: (Legacy) CCTE's DevTox GLR-Endo Assay Evaluation of Brachyury (BRA) Protein Expression, Deisenroth Lab (AID 2284329; active = hit-call score of the fitted dose curve at least 0.9, where 1 is the maximum; inactive = score below 0.9)", "outline": "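High-content imaging of fixed RUES2-GLR cells after a 48-hour differentiation with two compound exposures yields percent cells whose Bra signal exceeds pluripotent control median by 5x BMAD; values are baseline-corrected to DMSO.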"}, "[11]": {"test": "CCTE_Deisenroth_DEVTOX-GLR_legacy_CellCount: (Legacy) Viability Assessment in CCTE's DevTox GLR-Endo Assay, Deisenroth Lab (AID 2284331; active = hit-call score of the fitted dose curve at least 0.9, where 1 is the maximum; inactive = score below 0.9)", "settings": "actives raise or lower the signal", "outline": "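Seed RUES2-GLR 24 h; differentiate 48 h, dosing at 0 and 24 h; fix, stain nuclei; image 5 fields/well; count nuclei. Conc. 1 nM - 200 uM, single technical replicate, n=4 experiments; bidirectional fit vs 0.2% DMSO.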"}, "[12]": {"system": "SRY-box transcription factor 17 (SOX17) Protein Expression, Deisenroth Lab, SOX17 (gene 64321)", "test": "CCTE_Deisenroth_DEVTOX-GLR_legacy_Sox17: (Legacy) CCTE's DevTox GLR-Endo Assay Evaluation of SRY-box transcription factor 17 (SOX17) Protein Expression, Deisenroth Lab (AID 2284341; active = hit-call score of the fitted dose curve at least 0.9, where 1 is the maximum; inactive = score below 0.9)", "settings": "actives raise or lower the signal", "outline": "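Using the RUES2-GLR line, compounds are tested as 10-point series during 48-h defined-media differentiation. Sox17 reporter fluorescence per cell determines positivity; endpoint is percentage positive, analysed bidirectionally versus DMSO baseline.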"}, "[13]": {"system": "SRY-box transcription factor 2 (SOX2) Protein Expression, Deisenroth Lab, SOX2 (gene 6657)", "test": "CCTE_Deisenroth_DEVTOX-GLR_legacy_Sox2: (Legacy) CCTE's DevTox GLR-Endo Assay Evaluation of SRY-box transcription factor 2 (SOX2) Protein Expression, Deisenroth Lab (AID 2284346; active = hit-call score of the fitted dose curve at least 0.9, where 1 is the maximum; inactive = score below 0.9)", "outline": "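Two exposures, 24 h apart, during 48 h defined-media differentiation of seeded RUES2-GLR cells; nuclei-stained cells imaged. Sox2 positivity called at 5x BMAD above endoderm control median, DMSO median subtracted.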"}}, "note": "Records with an inconclusive call do not appear. Active and inactive are the calls of the source. Rule for the calls, unless noted: active = hit-call score of the fitted dose curve at least 0.9, where 1 is the maximum; inconclusive = response in the unintended direction; inactive = score below 0.9."}
{"compound": "CC1(C)[C@H](C(=O)O[C@H](C#N)c2cccc(Oc3ccccc3)c2)[C@@H]1/C=C(\\Cl)C(F)(F)F", "values": [{"measurement": "outcome", "setting": "[1]", "value": "inactive"}, {"measurement": "outcome", "setting": "[2]", "value": "inactive"}, {"measurement": "outcome", "setting": "[3]", "value": "inactive"}]}
{"compound": "O=[N+]([O-])c1ccccc1O", "values": [{"measurement": "outcome", "setting": "[4]", "value": "inactive"}, {"measurement": "AC50", "setting": "[5]", "value": "50 µM (active)"}]}
{"compound": "OC(Cc1ccccc1Cl)(Cn1[nH]cnc1=S)C1(Cl)CC1", "note": "(configuration not stated)", "values": [{"measurement": "outcome", "setting": "[1]", "value": "inactive"}, {"measurement": "AC50", "setting": "[2]", "value": "50 µM (active)"}, {"measurement": "outcome", "setting": "[3]", "value": "inactive"}]}
{"compound": "N#CCCC(Br)(C#N)CBr", "note": "(configuration not stated)", "values": [{"measurement": "AC50", "setting": "[4]", "value": "54.4 µM (active)"}, {"measurement": "AC50", "setting": "[5]", "value": "69.9 µM (active)"}]}
{"compound": "Nc1ccc(N)cc1", "values": [{"measurement": "AC50", "setting": "[6]", "value": "20.3 µM (active)"}]}
{"compound": "O=S1(=O)OC(c2cc(Br)c(O)c(Br)c2)(c2cc(Br)c(O)c(Br)c2)c2ccccc21", "values": [{"measurement": "outcome", "setting": "[4]", "value": "inactive"}, {"measurement": "AC50", "setting": "[5]", "value": "4.66 µM (active)"}, {"measurement": "AC50", "setting": "[6]", "value": "7.4 µM (active)"}]}
{"compound": "Nc1ncn[nH]1", "values": [{"measurement": "outcome", "setting": "[7]", "value": "inactive"}, {"measurement": "outcome", "setting": "[8]", "value": "inactive"}, {"measurement": "outcome", "setting": "[9]", "value": "inactive"}]}
{"compound": "O=C(NC(=O)c1c(F)cccc1F)Nc1cc(Cl)c(OC(F)(F)C(F)C(F)(F)F)cc1Cl", "note": "(configuration not stated)", "values": [{"measurement": "AC50", "setting": "[6]", "value": "19.5 µM (active)"}]}
{"compound": "Cc1cc(C(F)(C(F)(F)F)C(F)(F)F)ccc1NC(=O)c1cccc(I)c1C(=O)NC(C)(C)CS(C)(=O)=O", "values": [{"measurement": "outcome", "setting": "[1]", "value": "inactive"}, {"measurement": "outcome", "setting": "[2]", "value": "inactive"}, {"measurement": "outcome", "setting": "[3]", "value": "inactive"}]}
{"compound": "CC(=Cc1ccccc1)[N+](=O)[O-]", "values": [{"measurement": "outcome", "setting": "[4]", "value": "inactive"}, {"measurement": "outcome", "setting": "[5]", "value": "inactive"}]}
{"compound": "CNC(=O)CSP(=O)(OC)OC", "values": [{"measurement": "outcome", "setting": "[1]", "value": "inactive"}]}
{"compound": "O=S1OC[C@@H]2[C@H](CO1)[C@]1(Cl)C(Cl)=C(Cl)[C@@]2(Cl)C1(Cl)Cl", "note": "(some centres not stated)", "values": [{"measurement": "outcome", "setting": "[1]", "value": "inactive"}]}
{"compound": "CCOP(=S)(OCC)O/N=C(\\C#N)c1ccccc1", "values": [{"measurement": "outcome", "setting": "[4]", "value": "inactive"}, {"measurement": "AC50", "setting": "[5]", "value": "20.1 µM (active)"}, {"measurement": "AC50", "setting": "[6]", "value": "20.6 µM (active)"}]}
{"compound": "NC(=O)c1ccc(N)nc1", "values": [{"measurement": "AC50", "setting": "[10]", "value": "24.1 µM (active)"}, {"measurement": "AC50", "setting": "[11]", "value": "30.6 µM (active)"}, {"measurement": "AC50", "setting": "[12]", "value": "21 µM (active)"}, {"measurement": "AC50", "setting": "[13]", "value": "52.9 µM (active)"}]}
{"compound": "CS(=O)(=O)c1ccc(C(=O)C2C(=O)CCCC2=O)c(Cl)c1COCC(F)(F)F", "values": [{"measurement": "outcome", "setting": "[1]", "value": "inactive"}, {"measurement": "outcome", "setting": "[2]", "value": "inactive"}, {"measurement": "AC50", "setting": "[3]", "value": "25.3 µM (active)"}]}
{"compound": "Cc1ccccc1OP(=O)(Oc1ccccc1C)Oc1ccccc1C", "values": [{"measurement": "AC50", "setting": "[2]", "value": "13.5 µM (active)"}, {"measurement": "AC50", "setting": "[3]", "value": "12.5 µM (active)"}]}
{"compound": "CCC[CH2][Sn]([Cl])([Cl])[CH2]CCC", "values": [{"measurement": "AC50", "setting": "[4]", "value": "5.59 µM (active)"}, {"measurement": "AC50", "setting": "[5]", "value": "13 µM (active)"}]}
{"compound": "CCOCn1c(-c2ccc(Cl)cc2)c(C#N)c(Br)c1C(F)(F)F", "values": [{"measurement": "AC50", "setting": "[1]", "value": "50.4 µM (active)"}, {"measurement": "AC50", "setting": "[2]", "value": "27.1 µM (active)"}, {"measurement": "AC50", "setting": "[3]", "value": "21.3 µM (active)"}, {"measurement": "AC50", "setting": "[6]", "value": "2.12 µM (active)"}]}
{"compound": "O=c1nc(O)n(Cl)c(=O)n1Cl", "values": [{"measurement": "outcome", "setting": "[4]", "value": "inactive"}, {"measurement": "outcome", "setting": "[5]", "value": "inactive"}]}
{"compound": "O=c1[nH]c(=O)n(Cl)c(=O)n1Cl", "values": [{"measurement": "outcome", "setting": "[4]", "value": "inactive"}, {"measurement": "outcome", "setting": "[5]", "value": "inactive"}]}
